Experimental data from PubChem BioAssay (EPA / NIEHS).
Inconclusive results are not listed. The source made the active and inactive calls. Rule for the calls: active = hit-call score of the fitted dose curve at least 0.9, where 1 is the maximum; inconclusive = response in the unintended direction; inactive = score below 0.9.

biological target: Retinoic acid receptor RXR-alpha (Homo sapiens) (UniProt P19793); test: OT_NURR1_NURR1RXRa_0480: Odyssey Thera (OT) 8-hour HEK293T Protein Complementation Assay for Nurr1/retinoid X receptor (RXR) (AID 2283385)
Sequence (P19793 whole entry, looked up, the tested form may be a part): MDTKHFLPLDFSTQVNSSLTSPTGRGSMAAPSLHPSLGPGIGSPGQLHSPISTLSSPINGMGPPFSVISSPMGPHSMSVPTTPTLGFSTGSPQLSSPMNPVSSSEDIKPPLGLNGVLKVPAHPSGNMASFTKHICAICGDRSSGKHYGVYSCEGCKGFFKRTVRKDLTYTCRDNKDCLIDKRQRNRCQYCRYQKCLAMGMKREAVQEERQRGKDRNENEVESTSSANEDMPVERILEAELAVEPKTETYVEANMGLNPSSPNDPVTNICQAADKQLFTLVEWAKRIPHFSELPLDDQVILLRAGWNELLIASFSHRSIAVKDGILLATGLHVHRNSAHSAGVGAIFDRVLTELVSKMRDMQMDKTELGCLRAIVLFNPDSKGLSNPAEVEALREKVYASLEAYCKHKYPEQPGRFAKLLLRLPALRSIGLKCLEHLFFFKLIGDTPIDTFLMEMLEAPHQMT
Protocol: OT_NURR1_NURR1RXRa_0480 is a cell-based assay that uses HEK293T, a human kidney cell line, with measurements taken at 8 hours after chemical dosing in a 384-well plate.OT_NURR1_NURR1RXRa_0480 is one of one assay component(s) measured or calculated from the OT_NURR1_NURR1RXRa_0480 assay. It is designed to make measurements of protein fragment complementation, a form of binding reporter, as detected with fluorescence intensity signals by Protein-fragment Complementation technology.Data from the assay component OT_NURR1_NURR1RXRa_0480 was analyzed into 1 assay endpoint. This assay endpoint, OT_NURR1_NURR1RXRa_0480, was analyzed in the positive analysis fitting direction relative to DMSO as the negative control and baseline of activity. Using a type of binding reporter, measures of receptor for gain-of-signal activity can be used to understand the binding at the pathway-level as they relate to the gene RXRA. Furthermore, this assay endpoint can be referred to as a primary readout, because the performed assay has only produced 1 assay endpoint. To generalize the intended target to other relatable targets, this assay endpoint is annotated to the nuclear receptor intended target family, where the subfamily is non-steroidal.
Protein-fragment complementation assay, or PCA, is a method for the identification and quantification of protein-protein interactions. In the PCA, the proteins of interest ("bait" and "prey") are each covalently linked to fragments of a third protein (e.g. DHFR, which acts as a "reporter"). Interaction between the bait and the prey proteins brings the fragments of the reporter protein in close proximity to allow them to form a functional reporter protein whose activity can be measured.

outcome, inactive:
C1=CCC=C1
O=C(OCc1ccccc1)c1ccccc1
CC[N+](CC)(CC(=O)Nc1c(C)cccc1C)Cc1ccccc1 (tested in a mixture with another compound)
Nc1ccc(S(=O)(=O)Nc2cnc3ccccc3n2)cc1
O=C(CC(C(=O)OC1CCCCC1)S(=O)(=O)O)OC1CCCCC1 (stereo unspecified)
O=C(O)/C=C\C(=O)O
Cc1cc(O)cc(C)c1Cl
F[B-](F)(F)F
C[Si](C)(C)O[Si](C)(C)O[Si](C)(C)C
CCOC(=O)c1ccccc1
CCC(C)=NO
CC[N+](CC)(CC(=O)Nc1c(C)cccc1C)Cc1ccccc1
C=C1CC[C@H]2C[C@@H]1C2(C)C
Sc1nc2ccccc2s1
CCCCCC[C@@H](O)C/C=C\CCCCCCCC(=O)O
Oc1cccc2ccccc12
Cc1cc(C)c(S(=O)(=O)O)cc1N=Nc1cc(S(=O)(=O)O)c2ccccc2c1O
CC/C=C\CCO

AC50, active:
COC(=O)[C@]1(C)CCC[C@@]2(C)[C@H]1CC=C1C=C(C(C)C)CC[C@@H]12 71.6 µM
CCCCC(CC)COC(=O)CS (stereo unspecified) 50 µM
O=C(Oc1ccccc1)c1ccccc1 75.8 µM
